SMILES strings stand for the structures. “And” between values parts separate entries of the source, which are not always exact repeats. Equal entries are not always repeated. This is part of a sample that, as a whole, favours compounds with a hit. Of some 79,000 tested, about 15% had one in any assay. Some structures have more than one record in an assay (separate samples or runs), and their calls can disagree. The source made the active and inactive calls. Rule as the data show it: active = growth inhibition above about 70%; inactive = the rest.

Test [1] is described as follows: NCI Yeast Anticancer Drug Screen. Data for the rad50 strain (AID 155).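 Also: 0% = growth of vehicle-only cultures of the same strain.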 Conditions: S. cerevisiae rad50 strain growth inhibition, stronger effect = higher value. Summed up:
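Growth of the mutant yeast was measured after compound exposure and referenced to vehicle-treated cultures.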

Test [2] is described as follows: NCI Yeast Anticancer Drug Screen. Data for the mec2-1 strain (AID 157). Conditions: S. cerevisiae mec2-1 strain, stronger effect = higher value. A digest of the protocol:
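Mutant yeast (mec2-1) grown with compound; growth inhibition relative to vehicle control reported.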

Test [3] can be described thus: NCI Yeast Anticancer Drug Screen. Data for the sgs1 mgt1 strain (AID 161).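 Also: 0% = growth of cultures given vehicle only.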 Conditions: S. cerevisiae sgs1 mgt1 strain, stronger effect = higher value. Summed up:
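This yeast growth screen uses a strain with defined DNA-repair lesions; compound-treated growth is compared with vehicle-treated growth.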

The nature of test [4]: NCI Yeast Anticancer Drug Screen. Data for the cln2 rad14 strain (AID 165).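 Also: 0% = growth equal to vehicle treated cultures.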 The note with it: S. cerevisiae cln2 rad14 strain, stronger effect = higher value. Summed up:
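Readout is yeast growth inhibition versus vehicle-treated controls, using a strain with cln2 and rad14 alterations exposed to compound.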

A short description of test [5]: NCI Yeast Anticancer Drug Screen. Data for the bub3 strain (AID 167). The note with it: S. cerevisiae bub3 mutant strain, stronger effect = higher value. A digest of the protocol: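 Whole-cell yeast assay. The mutant strain was incubated with compounds, and growth inhibition was determined by comparison with vehicle-treated cells.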
A short description of test [6]: NCI Yeast Anticancer Drug Screen. Data for the mlh1 rad18 strain (AID 175). The note with it: S. cerevisiae mlh1 rad18 strain growth inhibition, stronger effect = higher value. Summed up: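 Genetically defined yeast (DNA repair-deficient) exposed to compounds; growth inhibition determined relative to vehicle.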
The mark [7] stands for this setting: at 5.0 µM (retest, dose inferred, filed as 0.5).
The mark [8] stands for this setting: at 50.0 µM (retest, dose inferred, filed as 5.0).

Take `CC(=O)Nc1ccc(S(=O)(=O)N/N=C/c2ccc(C)cc2)cc1`: the growth inhibition was 7% (inactive) in test [1] (setting [7]); 8% (inactive) in test [1] (setting [8]); -3.15% (inactive) in test [1] (at 50.0 µM); 8% (inactive) in test [2] (setting [7]); 1% (inactive) in test [2] (setting [8]); -17.6% (inactive) in test [2] (at 50.0 µM). Besides, the growth inhibition in test [3] (setting [7]) is 15% (inactive); in test [3] (setting [8]) it was 6% (inactive); in test [3] (at 50.0 µM), 7.45% (inactive); in test [4] (setting [7]), 8% (inactive); in test [4] (setting [8]) it was 1% (inactive); in test [4] (at 50.0 µM), 64.5% (inactive). Moreover, the growth inhibition was 26% (inactive) in test [5] (setting [7]); -1% (inactive) in test [5] (setting [8]); -38.6% (inactive) in test [5] (at 50.0 µM); 28% (inactive) in test [6] (setting [7]); 7% (inactive) in test [6] (setting [8]); -12.4% (inactive) in test [6] (at 50.0 µM).
For the compound `Cc1c(Cl)cccc1NC(=O)CC1Sc2ccccc2NC1=O` (stereo unspecified), the growth inhibition in test [1] (setting [7]) is 23% (inactive); in test [1] (setting [8]), 83% (active); in test [1] (at 50.0 µM), -1.35% (inactive) and 51.1% (inactive); in test [2] (setting [7]), -7% (inactive); in test [2] (setting [8]) it was 52% (inactive); in test [2] (at 50.0 µM), -6.7% (inactive) and 44.2% (inactive). Further, the growth inhibition in test [3] (setting [7]) was 2% (inactive); in test [3] (setting [8]), 38% (inactive); in test [3] (at 50.0 µM), -22.2% (inactive) and 55% (inactive); in test [4] (setting [7]) it was 8% (inactive); in test [4] (setting [8]), 49% (inactive); in test [4] (at 50.0 µM), -1.1% (inactive) and 27.8% (inactive). The growth inhibition in test [5] (setting [7]) was 4% (inactive); in test [5] (setting [8]), 83% (active); in test [5] (at 50.0 µM), 1.6% (inactive) and 49.8% (inactive); in test [6] (setting [7]), -1% (inactive); in test [6] (setting [8]), 77% (active); in test [6] (at 50.0 µM), 6.5% (inactive) and 83% (active).
Take `Cc1cccc2c1Oc1cc(Cl)ccc1C2NC(=O)CCN1CCCCC1` (stereo unspecified): the growth inhibition in test [1] (setting [7]) is -22% (inactive); in test [1] (setting [8]) it was 24% (inactive); in test [1] (at 50.0 µM), 85.2% (active); in test [2] (setting [7]), -12% (inactive); in test [2] (setting [8]), 3% (inactive); in test [2] (at 50.0 µM), 25.9% (inactive). The growth inhibition in test [3] (setting [7]) is -6% (inactive); in test [3] (setting [8]), 21% (inactive); in test [3] (at 50.0 µM), 86.3% (active); in test [4] (setting [7]) it was 27% (inactive); in test [4] (setting [8]) it was 26% (inactive); in test [4] (at 50.0 µM), 65.7% (inactive). The growth inhibition in test [5] (setting [7]) was 16% (inactive); in test [5] (setting [8]) it was 20% (inactive); in test [5] (at 50.0 µM), -14.7% (inactive); in test [6] (setting [7]) it was 14% (inactive); in test [6] (setting [8]), 57% (inactive); in test [6] (at 50.0 µM), 69.1% (inactive).
Consider `Cc1ccc(S(=O)(=O)N/N=C2/C(=O)c3cccc4cccc2c34)cc1`, for which the growth inhibition in test [1] (setting [7]) was 6% (inactive); in test [1] (setting [8]), 74% (active); in test [1] (at 50.0 µM) it was 64.5% (inactive); in test [2] (setting [7]) it was -15% (inactive); in test [2] (setting [8]) it was 64% (inactive); in test [2] (at 50.0 µM), 12.8% (inactive). Moreover, the growth inhibition in test [3] (setting [7]) was 10% (inactive); in test [3] (setting [8]), 76% (active); in test [3] (at 50.0 µM), 55.8% (inactive); in test [4] (setting [7]), 2% (inactive); in test [4] (setting [8]), 39% (inactive); in test [4] (at 50.0 µM) it was 30.5% (inactive). The growth inhibition is 0% (inactive) in test [5] (setting [7]); 55% (inactive) in test [5] (setting [8]); 0.25% (inactive) in test [5] (at 50.0 µM); 33% (inactive) in test [6] (setting [7]); 92% (active) in test [6] (setting [8]); 24.8% (inactive) in test [6] (at 50.0 µM).
As to `O=C(CC1=Nc2nnc(CCCCCCCc3nnc4n3C(=O)C(CC(=O)c3ccc5ccccc5c3)=N4)n2C1=O)c1ccc2ccccc2c1`, the growth inhibition in test [1] (setting [7]) was 1% (inactive); in test [1] (setting [8]) it was 85% (active); in test [1] (at 50.0 µM), 17.9% (inactive); in test [2] (setting [7]), 1% (inactive); in test [2] (setting [8]) it was 92% (active); in test [2] (at 50.0 µM), 9.85% (inactive). Further, the growth inhibition is -2% (inactive) in test [3] (setting [7]); 93% (active) in test [3] (setting [8]); 18.4% (inactive) in test [3] (at 50.0 µM); 6% (inactive) in test [4] (setting [7]); 85% (active) in test [4] (setting [8]); 82.1% (active) in test [4] (at 50.0 µM). Besides, the growth inhibition was 6% (inactive) in test [5] (setting [7]); 88% (active) in test [5] (setting [8]); 1.75% (inactive) in test [5] (at 50.0 µM); 3% (inactive) in test [6] (setting [7]); 37% (inactive) in test [6] (setting [8]); 26.9% (inactive) in test [6] (at 50.0 µM).
As for `O=[N+]([O-])c1cc([N+](=O)[O-])c2ccccc2c1NS(=O)(=O)/C=C/c1ccccc1`, the growth inhibition in test [1] (setting [7]) was 5% (inactive); in test [1] (setting [8]), 54% (inactive); in test [1] (at 50.0 µM), 53% (inactive); in test [2] (setting [7]), 8% (inactive); in test [2] (setting [8]), 64% (inactive); in test [2] (at 50.0 µM), 70.7% (active). Moreover, the growth inhibition in test [3] (setting [7]) was 16% (inactive); in test [3] (setting [8]), 47% (inactive); in test [3] (at 50.0 µM), 49% (inactive); in test [4] (setting [7]) it was 10% (inactive); in test [4] (setting [8]), 77% (active); in test [4] (at 50.0 µM), 50.4% (inactive). The growth inhibition in test [5] (setting [7]) is 2% (inactive); in test [5] (setting [8]) it was 42% (inactive); in test [5] (at 50.0 µM) it was 16.3% (inactive); in test [6] (setting [7]), 7% (inactive); in test [6] (setting [8]), 71% (active); in test [6] (at 50.0 µM), 44.5% (inactive).
In the case of `CCN(CC)c1ccc(NC(C(=O)c2ccccc2)c2ccccc2)cc1` (stereo unspecified), the growth inhibition in test [1] (setting [7]) was 99% (active) and 2% (inactive); in test [1] (setting [8]), 99% (active) and 46% (inactive); in test [1] (at 50.0 µM) it was 99.4% (active) and 54.9% (inactive); in test [2] (setting [7]) it was 97% (active) and 2% (inactive); in test [2] (setting [8]) it was 99% (active) and 30% (inactive); in test [2] (at 50.0 µM) it was 98.9% (active) and 37.1% (inactive). For the same compound, the growth inhibition was 100% (active) and 8% (inactive) in test [3] (setting [7]); 100% (active) and 83% (active) in test [3] (setting [8]); 99.2% (active) and 81.2% (active) in test [3] (at 50.0 µM); 98% (active) and 0% (inactive) in test [4] (setting [7]); 99% (active) and 7% (inactive) in test [4] (setting [8]); 98.7% (active) and 42.6% (inactive) in test [4] (at 50.0 µM). For the same compound, the growth inhibition in test [5] (setting [7]) is 100% (active) and 2% (inactive); in test [5] (setting [8]), 99% (active) and 44% (inactive); in test [5] (at 50.0 µM), 99.2% (active) and 53.5% (inactive); in test [6] (setting [7]), 99% (active) and 2% (inactive); in test [6] (setting [8]) it was 99% (active) and 46% (inactive); in test [6] (at 50.0 µM), 98.5% (active) and 68.2% (inactive).

Values taken from PubChem BioAssay (NCI).
